These results are taken from PubChem BioAssay (NCATS).

Inconclusive results are not listed. The source made the active and inactive calls. Calls follow the shape of the dose curve; as a rule, active = well fitted cell-killing curve with a large enough effect; inconclusive = small, poorly fitted or top-dose-only effect; inactive = flat fitted curve, though single readings scatter. Where a SMILES comes first, the peptide text is derived from it. Bridges are numbered along the chain shown (N, C = ends). [ ]: non-standard residue; d: D form. The star is where a group is joined. ξ: configuration not given here. d(aThr) = C[C@@H](O)[C@@H](N)C(=O)O; ξThr(3R) = C[C@@H](O)C(N)C(=O)O; X3 = CC[C@@H](C)CCCCC(=O)*; dDab = NCC[C@@H](N)C(=O)O
% is scaled to controls: 0 for no effect and ±100 for the full control effect; potency is read from the fitted curve at half-maximal effect.

A short description of the assay: qHTS assay to identify small molecule inhibitors of chordoma cells - UCH-2 (AID 1259356). The note with it: UCH-2 chordoma viability, CellTiter-Glo ATP luminescence, 48 h; series mostly up to 46.1 µM; activity change, negative = inhibition: at the top concentration. The text has this: NIH Chemical Genomics Center [NCGC]
Chordoma is a rare and slow growing tumor that can occur anywhere along the spine, from the base of the skull to the tailbone. Current treatment options for chordoma is surgery and radiation therapy for those who are not candidates for surgery. But chordomas tend to return in the same location or surrounding areas of the original tumor after surgery and/or radiation. Chemotherapy can slow down the progression of the tumor. As chordoma is slow growing, the general cytotoxic agents that kill fast growing cells are ineffective, and some patients have been reported to respond to molecularly targeted drugs.
NCATS Pharmaceutical Collection (NPC) containing approximately 3000 clinically approved and investigational drugs were used to screen at 15 concentrations in a chordoma cell lines, UCH-2, to identify small molecule compounds that can inhibit chordoma cell growth.
NCGC Assay Protocol Summary:
Human chordoma cell line UCH-2 was dispensed at 800 per well in 4uL of culture medium into white solid bottom 1536-well plates (Corning Life Sciences, Corning, NY) using a Multidrop Combi (Thermo Scientific, Waltham, MA) dispenser. The assay plates were incubated at 37 C and 5% CO2 for an overnight, and then 23nL of compounds dissolved in DMSO and positive control were transferred using a Pintool station (Wako, San Diego, CA). Compound treatment was followed by the addition of 1uL of the combination compounds (1uM Auranofin, 500nM each of Camptothecin, Doxorubicin, Rubitecan, and Topotecan) and assay medium to each well of the assay plates using Flying Reagent Dispenser (FRD, Aurora Discovery, San Diego, CA). The assay plates were incubated at 37 C and 5% CO2 for 48hr. Then 5uL of CellTiter-Glo reagent (Promega Corporation, Madison, WI) was added to each well of the assay plates using FRD. After 30min incubation at room temperature, the luminescence signal was quantified using a ViewLux plate reader (PerkinElmer, Shelton, CT).
For the molecule `O=[n+]1ccn([O-])c2ccccc21`, the “activity change, negative = inhibition” value was -28.1% (inactive).

As for `CCN(CC)CCOC(=O)c1cccnc1`, the “activity change, negative = inhibition” value is -15.7% (inactive).

In the case of `OC1OC[C@@H](O)[C@H](O)[C@@H]1O` (stereo not given in full), the “activity change, negative = inhibition” value was 7.51% (inactive).

`CC1CC(OC(=O)C(O)c2ccccc2)CC(C)(C)C1` (stereo not given): the “activity change, negative = inhibition” value is 6.07% (inactive).

In the case of `C=C1CC[C@H](O)C/C1=C\C=C1/CCC[C@]2(C)[C@@H]([C@H](C)CCCC(C)C)CC[C@@H]12`, the “activity change, negative = inhibition” value is -2.59% (inactive).

In the case of `CCC(O)c1ccccc1` (stereo not given), the “activity change, negative = inhibition” value is 8.52% (inactive).

Consider `Cc1cc2nc3c(=O)[nH]c(=O)nc-3n(C[C@H](O)[C@H](O)[C@H](O)COP(=O)(O)OP(=O)(O)OC[C@H]3O[C@@H](n4cnc5c(N)ncnc54)[C@H](O)[C@@H]3O)c2cc1C`, for which the “activity change, negative = inhibition” value was -0.786% (inactive).

In the case of `O=C(O)CCC/C=C\C[C@@H]1[C@@H](/C=C/[C@@H](O)COc2cccc(C(F)(F)F)c2)[C@H](O)C[C@@H]1O`, the “activity change, negative = inhibition” value is 7.45% (inactive).

With `CNC(=O)[C@H](Cc1c[nH]c2ccccc12)NC(=O)[C@@H](CC(=O)NO)CC(C)C`, the “activity change, negative = inhibition” value was 26.4% (inactive).

Consider `CCOC(=O)C1=C(COCCN)NC(C)=C(C(=O)OC)C1c1ccccc1Cl` (stereo not given), for which the “activity change, negative = inhibition” value is -0.378% (inactive).

On to `O=C(OC[C@H]1O[C@@H](OC(=O)c2cc(O)c(O)c(OC(=O)c3cc(O)c(O)c(O)c3)c2)[C@H](OC(=O)c2cc(O)c(O)c(OC(=O)c3cc(O)c(O)c(O)c3)c2)[C@@H](OC(=O)c2cc(O)c(O)c(OC(=O)c3cc(O)c(O)c(O)c3)c2)[C@@H]1OC(=O)c1cc(O)c(O)c(OC(=O)c2cc(O)c(O)c(O)c2)c1)c1cc(O)c(O)c(OC(=O)c2cc(O)c(O)c(O)c2)c1`, for which the Potency was 16.4 µM (active).

For `CCCC(CCC)C(=O)OC1C[C@H]2CC[C@@H](C1)[N+]2(C)C` (stereo not given in full), the “activity change, negative = inhibition” value was 1.61% (inactive).

With `CN[C@@H]1[C@@H](O)[C@@H](O[C@@H]2[C@@H](O)[C@H](OC3OC(CN)=CCC3N)[C@@H](N)C[C@H]2N)OC[C@]1(C)O` (stereo not given in full), the “activity change, negative = inhibition” value is -6.52% [at 20.6 µM] (inactive).

As to `O=C(O)[C@H]1CN(C/C=C/P(=O)(O)O)CCN1`, the “activity change, negative = inhibition” value was 0.679% (inactive).

As to `C=C1C(CCl)(CCl)C2(Cl)C(Cl)C(Cl)C1(Cl)C2(Cl)Cl` (stereo not given), the “activity change, negative = inhibition” value is 1.22% (inactive).

Take `NS(=O)(=O)c1cc2c(cc1Cl)NC(Cc1ccccc1)NS2(=O)=O` (stereo not given): the “activity change, negative = inhibition” value was 7.88% (inactive).

On to `CCc1ccc(S(=O)(=O)O)cc1`, for which the “activity change, negative = inhibition” value is 3.87% (inactive).

In the case of `O=C1c2ccccc2C(=O)C1c1ccc(Cl)cc1`, the “activity change, negative = inhibition” value was 9.34% (inactive).

Take `CC(O)[C@@H]1NC(=O)[C@H](Cc2ccccc2)NC(=O)[C@H](C(C)O)NC(=O)[C@H](CCCCN)NC(=O)[C@H](Cc2c[nH]c3ccccc23)NC(=O)[C@H](Cc2ccccc2)NC(=O)[C@H](Cc2ccccc2)NC(=O)[C@H](CC(N)=O)NC(=O)[C@H](CCCCN)NC(=O)[C@@H](NC(=O)CNC(=O)[C@H](C)N)CSSC[C@@H](C(=O)O)NC(=O)[C@H](CO)NC1=O` (stereo not given in full): the “activity change, negative = inhibition” value was 13.8% (inactive).

Regarding `CC(C)(COP(=O)(O)OP(=O)(O)OC[C@H]1O[C@@H](n2cnc3c(N)ncnc32)[C@H](O)[C@@H]1OP(=O)(O)O)C(O)C(=O)NCCC(=O)NCCS` (stereo not given in full), the “activity change, negative = inhibition” value is -0.5% (inactive).

With `CN(C)C(=O)CCSC(SCCC(=O)O)c1cccc(/C=C/c2ccc3ccc(Cl)cc3n2)c1` (stereo not given), the “activity change, negative = inhibition” value was -1.2% (inactive).

`[O]=[Bi][O]C(=O)[O][Bi]=[O]`: the “activity change, negative = inhibition” value is 1.54% (inactive).

Regarding `CO[C@@H]1[C@H](OC(=O)/C=C/C=C/C=C/C=C/C(=O)O)CC[C@]2(CO2)[C@H]1[C@@]1(C)O[C@@H]1CC=C(C)C`, the “activity change, negative = inhibition” value was -3.07% (inactive).

Take `FC(F)(F)C(F)(F)C(F)(F)C(F)(F)C(F)(F)C(F)(F)F`: the “activity change, negative = inhibition” value was 7.22% (inactive).

On to `COc1ccc2c(=O)c(C)c(-c3ccccc3)oc2c1CN(C)C`, for which the “activity change, negative = inhibition” value is 4.11% (inactive).

Consider `CCCCCCCCCC(=O)NO`, for which the “activity change, negative = inhibition” value was -6.13% (inactive).

With `CC[C@@]1([C@@H]2O[C@@H]([C@H]3O[C@@](O)(CO)[C@H](C)C[C@@H]3C)C[C@@H]2C)CC[C@H]([C@]2(C)CC[C@]3(C[C@H](O)[C@@H](C)[C@@H]([C@@H](C)[C@@H](OC)[C@H](C)C(=O)O)O3)O2)O1` (stereo in doubt), the “activity change, negative = inhibition” value is -23.4% (inactive).

Consider `CCN(CC)CCOC[C@H]1O[C@@H](O)[C@H](OCCN(CC)CC)[C@@H](O)[C@@H]1O`, for which the “activity change, negative = inhibition” value is -1.42% (inactive).

On to `C[N+]1(C)[C@@H]2CC(OC(=O)C(O)(c3cccs3)c3cccs3)C[C@H]1[C@@H]1O[C@@H]12` (stereo not given in full), for which the “activity change, negative = inhibition” value was 5.76% (inactive).

Turning to `CCN(CC)CCOc1ccc2nc(N(C)C)sc2c1`, the “activity change, negative = inhibition” value is -0.444% (inactive).

Turning to `CCCCCc1ccc(C)cc1O`, the “activity change, negative = inhibition” value was -20% (inactive).

As for `CCCCCCCCCCCCCCCC(=O)OC[C@@H](O)[C@H]1OC[C@H](O)[C@H]1O`, the “activity change, negative = inhibition” value was -2.89% (inactive).

Consider `CC1C(=O)CC2C3(C)CCC2(C(C)C(=O)O)C(=O)C13` (stereo not given), for which the “activity change, negative = inhibition” value was -15.1% (inactive).

Turning to `O=P(O)(O)CP(=O)(O)O`, the “activity change, negative = inhibition” value is 1.87% (inactive).

As to `Cc1cccc(C)c1NC(=O)NC1=CCCN1C`, the “activity change, negative = inhibition” value was 1.67% (inactive).

`CNCC(O)c1ccc(OC(=O)C(C)(C)C)c(OC(=O)C(C)(C)C)c1` (stereo not given): the “activity change, negative = inhibition” value is -22.4% [at 20.6 µM] (inactive).

Take `CC1(O)CCC(C(C)(C)O)CC1` (stereo not given): the “activity change, negative = inhibition” value was -9.41% (inactive).

As for `CC[C@@H](C)CCCCC(=O)N[C@H](CCN)C(=O)N[C@@H](C(=O)N[C@H](CCN)C(=O)N[C@@H]1CCNC(=O)C([C@@H](C)O)NC(=O)[C@@H](CCN)NC(=O)[C@@H](CCN)NC(=O)[C@@H](CC(C)C)NC(=O)[C@@H](Cc2ccccc2)NC(=O)[C@@H](CCN)NC1=O)[C@@H](C)O` (stereo partly drawn) (X3-[dDab][d(aThr)][dDab][dDab][dDab][dF][dL][dDab][dDab][ξThr(3R)]; lactam 4-C), the “activity change, negative = inhibition” value was 0.526% (inactive).

Regarding `COC1=C(OC)C(=O)C(C/C=C(\C)CC/C=C(\C)CC/C=C(\C)CC/C=C(\C)CC/C=C(\C)CC/C=C(\C)CC/C=C(\C)CC/C=C(\C)CC/C=C(\C)CCC=C(C)C)=C(C)C1=O`, the “activity change, negative = inhibition” value was -0.47% (inactive).

With `O=P(O)(O)OP(=O)(O)O`, the “activity change, negative = inhibition” value is 19.4% (inactive).
